TDP1 cell CPT: growth inhibition of DT40 Tdp1-/-;hTDP1 cells with camptothecin (screen for TDP1 inhibitors). chicken DT40 Tdp1-/-;hTDP1 cells + 20 nM CPT, ATP luminescence, 48 h. Potency, µM (doses to about 46.2 µM), for inactives: at the top dose activity change, negative = growth inhibition, usual class: inhibitors. 12% of 420,000 active; note: potency is the fitted concentration of half-maximal effect; nearly all actives have a fitted effect of over 55% in size
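Cell growth measured by CellTiter-Glo luminescence after a minimum 48 h, 37 C compound exposure with 20 nM CPT in Tdp1-knockout DT40 cells stably expressing hTDP1, seeded 400/well; qHTS titration format.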
TDP1 cell noCPT: qHTS for Inhibitors of human tyrosyl-DNA phosphodiesterase 1 (TDP1): qHTS in cells in absence of CPT; DT40 Tdp1-/- hTDP1 cells, no CPT, ATP luminescence, 48 h; Potency, µM (top dose mostly 46.2 µM), inactives show at the highest dose activity change, negative = growth inhibition, actives largely listed as inhibitors; 15% of 420,000 active; note: potency is the fitted concentration of half-maximal effect; nearly all actives have a fitted effect of over 55% in size
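Seeded 400 DT40-hTDP1 cells/well (vehicle DMSO, no 20 nM CPT); pinned compounds; ≥48 hr at 37 °C; CellTiter-Glo luminescence as viability measure.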
uPA surface inh: blocks generation of uPA at the cell surface; cell surface uPA generation assay, qHTS; Potency, µM (titrated, usually from 38.3 µM), without a hit: at the highest dose activity change, negative = inhibition, usual class: inhibitors; 0.31% of 330,000 active; AID 540303; active = well fitted inhibition curve with a large enough effect; inconclusive = small, poorly fitted or top-dose-only effect; inactive = no such curve, though single readings can be large or run the other way; tested in mouse RAW 264.7 cells; note: potency is the fitted concentration of half-maximal effect; nearly all actives have a fitted effect of over 55% in size
HT1080-NT tox: kills 2HG-producing HT-1080-NT fibrosarcoma cells. HT-1080-NT fibrosarcoma viability, CellTiter-Glo ATP luminescence, 48 h. Potency, µM (doses to about 46.1 µM), without a hit: at the highest dose activity, negative = less viability, hits mostly cytotoxic. 1.6% of 360,000 active. AID 686970;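 note: NT is the 2HG producing partner of a matched IDH1 knockdown line; potency is the fitted concentration of half-maximal effect; 0% = DMSO-treated cells and -100% = media-only wells without cells; nearly all actives have a fitted effect of over 55% in size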
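750 cells/well, RPMI + 5% FBS; 2 h settle, compound pin-transfer, 48 h at 37 degrees C. CellTiter-Glo 10 min RT, luminescence. Normalized to DMSO and media-only wells.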
HT1080 IDH1KD tx: HT-1080 IDH1 knockdown cell toxicity (counter line). Potency, µM (top dose mostly 46.1 µM), inactives show at the highest dose activity, negative = toxicity, usual class: cytotoxic. 2% of 360,000 active. AID 686971. HT-1080 IDH1 knockdown viability, ATP luminescence, 48 h;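 note: potency is the fitted concentration of half-maximal effect; 0% = DMSO wells and -100% = cell-free medium wells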
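Assay cells: HT-1080 with IDH1 knockdown, 750 per well, RPMI/5% FBS. Exposure: 48 h at 37 °C following 2 h pre-incubation. Read: CellTiter-Glo luminescence; fitted concentration-response, curve class assigned.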
IL1B secr inh: inflammasome signaling inhibition, IL-1 beta readout. THP-1 LPS/ATP IL-1B secretion, AlphaLISA, 16 h; stronger effect = lower value. activity change, % at 57.5 µM. 4.7% of 360,000 active. AID 743279; in the data active = activity change below about -50%; inconclusive = mostly about -30% to -49%
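Secreted IL-1B measured by AlphaLISA bead assay after 16 h compound exposure of THP-1 cells; compounds (final up to 57.5 uM) added 1 h before LPS (250 ng/mL) and ATP (1.25 mM) stimulation; lower signal means less secretion.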
Active calls of the source: *; [ ] = another dose, or the depositor's remark. A selection: hits, their analogues and other compounds. The true share with any hit is near 19%. Unless noted, calls come from the whole dose curve; as a rule, active = well fitted curve in the direction sought with a large enough effect; inconclusive = small, poorly fitted or top-dose-only effect, or another doubt; inactive = no such curve, though single readings can be large; an effect the other way counts as inactive or inconclusive. Unless noted, % is set by controls: 0 for no effect and ±100 for the full control effect.

COc1ccc(OCCN2CCC(C(=O)NC(c3ccc(Cl)cc3)c3ncccc3C)CC2)cc1 (stereo not drawn) was read as TDP1 cell CPT 23µM*, TDP1 cell noCPT inconclusive, HT1080-NT tox inconclusive and HT1080 IDH1KD tx 21µM*.
For O=C(Nc1nc(-c2cccc3ccccc23)cs1)c1cnccn1 the results were TDP1 cell CPT -20%, TDP1 cell noCPT inconclusive, uPA surface inh 3%, HT1080-NT tox 4%, HT1080 IDH1KD tx -15% and IL1B secr inh 13.
COc1ccc(-c2cc(C(F)F)n3ncc(C(=O)n4ccnc4C)c3n2)cc1 was read as TDP1 cell CPT 15µM*, TDP1 cell noCPT 18µM*, uPA surface inh -8%, HT1080-NT tox -25%, HT1080 IDH1KD tx inconclusive and IL1B secr inh -21.
For O=C(C(=O)N1CCC(Cc2ccccc2)CC1)c1cccs1 the results were TDP1 cell CPT -21%, TDP1 cell noCPT -27%, HT1080-NT tox 0%, HT1080 IDH1KD tx 2% and IL1B secr inh inconclusive.
For Cc1ccc(CNC(=O)c2ccc(S(=O)(=O)N(C)C)cc2)n1C the results were TDP1 cell CPT -29%, TDP1 cell noCPT -13%, uPA surface inh 4%, HT1080-NT tox 6%, HT1080 IDH1KD tx -1% and IL1B secr inh 2.
`CCCN(CCC)C(=O)c1ccc2nc(-c3ccc(OC)c(OC)c3)c(-c3ccc(OC)c(OC)c3)nc2c1` gave TDP1 cell CPT inconclusive, TDP1 cell noCPT inconclusive, uPA surface inh 0%, HT1080-NT tox -16%, HT1080 IDH1KD tx -7% and IL1B secr inh -12.
For COc1cc(-c2coc3c(C(=O)NCc4ccc(OC)c(OC)c4)cccc23)ccc1O the results were TDP1 cell CPT 5.8µM*, TDP1 cell noCPT 4.6µM*, HT1080-NT tox inconclusive, HT1080 IDH1KD tx 3.3µM* and IL1B secr inh -5.
For Cn1c(SCC(=O)N2CCN(c3ccccc3)CC2)nnc1-c1ccncc1 the results were TDP1 cell CPT 1%, TDP1 cell noCPT 8%, uPA surface inh -1%, HT1080-NT tox 0%, HT1080 IDH1KD tx -1%[9.24 µM] and IL1B secr inh 18.
For O=C(NCc1ccccc1F)c1ccc(S(=O)(=O)N2CCCC2)cc1 the results were TDP1 cell CPT -28%, TDP1 cell noCPT -28%, HT1080-NT tox 4%, HT1080 IDH1KD tx -1% and IL1B secr inh -12.
Screening CCCN1CCN(CC2=C(C(=O)OCC)C(c3cccc(OC)c3OC)NC(=O)N2)CC1 (stereo not drawn) returned TDP1 cell CPT -3% and TDP1 cell noCPT -25%.
`COc1ccc(O)c(/C=N/NC(=S)NCCc2ccccc2)c1` gave TDP1 cell CPT inconclusive, TDP1 cell noCPT inconclusive, uPA surface inh 2%, HT1080-NT tox 15µM*, HT1080 IDH1KD tx inconclusive and IL1B secr inh -97*.
CCN1CCN(CCCNC(=O)C2CCCN(c3nc4c(C)cc(C)cc4s3)C2)CC1 (stereo not drawn) was read as TDP1 cell CPT 23µM*, TDP1 cell noCPT 21µM*, uPA surface inh inconclusive, HT1080-NT tox inconclusive, HT1080 IDH1KD tx inconclusive and IL1B secr inh -14.
For Cc1cc(C)c2nc(N3CCC(C(=O)NCCCN4CC(C)CC(C)C4)CC3)sc2c1 (stereo not drawn) the results were TDP1 cell CPT inconclusive, TDP1 cell noCPT 23µM*, uPA surface inh -6% and IL1B secr inh -17.
For Nc1nonc1NC(=O)CSc1nc2ccccc2s1 the results were TDP1 cell CPT -4%, TDP1 cell noCPT -12%, uPA surface inh 7%, HT1080-NT tox 0%, HT1080 IDH1KD tx 8% and IL1B secr inh 12.

Screening results as filed in PubChem.
